Test results published in paper PMC4336329 (PLoS ONE, 2015).
Out of some 310,000 compounds screened, about 14,000 (4.5%) showed an effect of 50% or more. The effect is printed as a negative number. Only a selection was taken, and strong results are over-represented in it overall.

Biological target: human ether-à-go-go-related gene (hERG) potassium channel (human, UniProt Q12809)
Experiment: primary screen, population patch clamp on CHO cells stably expressing hERG; higher = less effect of the substance
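Further: peak tail current of the secondary pulse compared with the same well before compound.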

Chain of human ether-à-go-go-related gene (hERG) potassium channel (Q12809 whole entry, looked up): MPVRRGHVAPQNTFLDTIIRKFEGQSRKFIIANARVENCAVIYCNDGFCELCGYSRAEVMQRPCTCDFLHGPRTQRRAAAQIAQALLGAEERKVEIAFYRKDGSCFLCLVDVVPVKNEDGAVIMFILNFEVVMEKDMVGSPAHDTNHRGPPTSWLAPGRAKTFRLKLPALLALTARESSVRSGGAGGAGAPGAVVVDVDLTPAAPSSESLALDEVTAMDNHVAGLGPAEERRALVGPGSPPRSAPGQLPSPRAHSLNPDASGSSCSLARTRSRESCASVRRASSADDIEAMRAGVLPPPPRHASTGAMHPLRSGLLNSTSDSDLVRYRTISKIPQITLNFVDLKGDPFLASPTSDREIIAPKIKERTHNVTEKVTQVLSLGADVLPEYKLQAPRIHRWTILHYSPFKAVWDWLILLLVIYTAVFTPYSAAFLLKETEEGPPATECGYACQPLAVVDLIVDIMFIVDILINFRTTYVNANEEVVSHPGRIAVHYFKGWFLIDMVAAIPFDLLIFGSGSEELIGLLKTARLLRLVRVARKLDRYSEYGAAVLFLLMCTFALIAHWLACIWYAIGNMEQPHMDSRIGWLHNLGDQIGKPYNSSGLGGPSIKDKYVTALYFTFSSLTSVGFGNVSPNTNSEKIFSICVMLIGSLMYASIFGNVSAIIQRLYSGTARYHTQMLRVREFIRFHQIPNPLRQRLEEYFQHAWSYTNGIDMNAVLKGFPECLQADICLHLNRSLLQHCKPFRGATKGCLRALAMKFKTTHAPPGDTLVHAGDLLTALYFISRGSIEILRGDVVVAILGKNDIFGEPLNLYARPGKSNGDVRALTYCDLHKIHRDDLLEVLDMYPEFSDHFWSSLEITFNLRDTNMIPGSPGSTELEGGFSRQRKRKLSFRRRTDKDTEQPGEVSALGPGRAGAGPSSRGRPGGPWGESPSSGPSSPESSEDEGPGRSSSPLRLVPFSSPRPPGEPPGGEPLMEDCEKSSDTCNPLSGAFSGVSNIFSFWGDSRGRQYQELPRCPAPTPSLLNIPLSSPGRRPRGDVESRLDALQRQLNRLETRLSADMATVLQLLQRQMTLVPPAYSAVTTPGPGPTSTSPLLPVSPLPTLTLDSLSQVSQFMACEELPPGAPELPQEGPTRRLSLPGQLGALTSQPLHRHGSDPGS

Compared with `N#Cc1nc(-c2ccc([N+](=O)[O-])cc2)oc1N1CCCCC1`, `CN1CCN(c2oc(-c3ccc([N+](=O)[O-])cc3)nc2C#N)CC1` is lower in “hERG current change (%, negative = inhibition) at 10uM” value: 14.5% for the first, -66.1% for the second.

First: Cc1ccc(-c2nc(C#N)c(N3CCC(C(N)=O)CC3)o2)cc1
Second: COc1ccc(-c2nc(C#N)c(N3CCC(C(N)=O)CC3)o2)cc1
The “hERG current change (%, negative = inhibition) at 10uM” value of the first is lower: -23.7% for the first, -15.6% for the second.

Compared with `CCOc1ccc(-c2nc(C#N)c(N3CCN(CC)CC3)o2)cc1`, `CCN1CCN(c2oc(-c3ccc(OC)cc3)nc2C#N)CC1` is higher in “hERG current change (%, negative = inhibition) at 10uM” value: -47.3% for the first, -45.6% for the second.

Compared with `CCOc1ccc(-c2nc(C#N)c(N3CCN(C)CC3)o2)cc1`, `CCN1CCN(c2oc(-c3ccc([N+](=O)[O-])cc3)nc2C#N)CC1` is lower in “hERG current change (%, negative = inhibition) at 10uM” value: -32.5% for the first, -53.1% for the second.

Compared with `CC(C)(C)c1ccc(-c2nc(C#N)c(N3CCC(C(N)=O)CC3)o2)cc1`, `CC(=O)Cn1c(N2CCC(Cc3ccccc3)CC2)nc2c1c(=O)[nH]c(=O)n2C` is higher in “hERG current change (%, negative = inhibition) at 10uM” value: -63.3% for the first, 10.3% for the second.

Compared with `COCCN(C(=S)Nc1ccc(C(C)C)cc1)C(C)c1cccs1` (centres unmarked), `CC(C)Cc1ccc(C(C)C(=O)Nc2ccc(O)cc2)cc1` (centres unmarked) is higher in “hERG current change (%, negative = inhibition) at 10uM” value: 8.26% for the first, 11.3% for the second.

Going from `COCC(C)NC(=O)CSc1ncnc2sc(-c3ccccc3)cc12` (centres unmarked) to `CC(=O)NCc1nnc2c3ccccc3c(-c3ccccc3)nn12`, the “hERG current change (%, negative = inhibition) at 10uM” value falls from -10.1% to -31.9%.

Going from `CCC(C)(C)n1c(=O)[nH]c2c(c1=O)CCC2` to `CCn1c(=O)n(CCc2ccccc2)c(=O)c2c3c(sc21)CCCC3`, the “hERG current change (%, negative = inhibition) at 10uM” value falls from 6.59% to 1.05%.

First: O=C(O)COCC(=O)Nc1ccc(OCCc2ccccc2)cc1
Second: O=C(COc1ccc([N+](=O)[O-])cc1)NCc1ccccc1
The “hERG current change (%, negative = inhibition) at 10uM” value of the first is higher: 11.8% for the first, -38.9% for the second.

Going from `Cc1cccc(NS(=O)(=O)c2cc3c4c(c2)CCC(=O)N4CCC3)c1` to `O=C(O)Cn1c(=O)c2c3c(sc2n(Cc2ccccc2)c1=O)CCCC3`, the “hERG current change (%, negative = inhibition) at 10uM” value rises from -21.6% to 16.6%.

First: COc1cc(/C=C(/C#N)C(=O)Nc2ccccc2)c(Br)cc1OCc1ccc(C(=O)O)cc1
Second: Cc1ccc(C(=O)Nc2ccccc2C(=O)NCc2ccccc2)cc1
The “hERG current change (%, negative = inhibition) at 10uM” value of the first is higher: 9.98% for the first, 5.63% for the second.

Compared with `CC(C)Cc1ccc(C(C)C(N)=Nc2ccc(O)cc2)cc1.Cl` (centres unmarked), `CC(C)Cc1ccc(C(C)C(N)=NCCc2ccccc2)cc1.Cl` (centres unmarked) is higher in “hERG current change (%, negative = inhibition) at 10uM” value: -80.2% for the first, -67.5% for the second.

Compared with `CC(C)Cc1ccc([C@H](C)C(=O)O)cc1`, `CC(C)Cc1ccc(C(C)C(=N)N)cc1.Cl` (centres unmarked) is lower in “hERG current change (%, negative = inhibition) at 10uM” value: 7.11% for the first, -6.14% for the second.

Compared with `COc1ccc(CCN=C(N)C(C)c2ccccc2)cc1OC.Cl` (centres unmarked), `COc1ccc(CNC(=O)COc2ccc(OC)cc2)cc1` is higher in “hERG current change (%, negative = inhibition) at 10uM” value: 11.4% for the first, 13.8% for the second.

Compared with `COc1cc(NC(=O)C2CC(c3cccc(Br)c3)=NO2)cc(OC)c1OC` (centres unmarked), `COc1ccc(OC)c(S(=O)(=O)NCCc2csc(-c3cccnc3)n2)c1` is higher in “hERG current change (%, negative = inhibition) at 10uM” value: -11.6% for the first, 4.92% for the second.

Compared with `COc1ccccc1N1CCN(C(=O)c2ccccc2Oc2ccccc2)CC1`, `O=C(NCc1nnc2c3ccccc3c(-c3ccccc3)nn12)c1ccccc1Cl` is lower in “hERG current change (%, negative = inhibition) at 10uM” value: -25.7% for the first, -78.9% for the second.

Going from `Cc1cccc(N(CC(O)CON=C2c3ccccc3-c3ccccc32)S(C)(=O)=O)c1` (centres unmarked) to `Cc1cccc(C(=O)NCc2nnc3c4ccccc4c(-c4ccccc4)nn23)c1`, the “hERG current change (%, negative = inhibition) at 10uM” value falls from 15.1% to -4.14%.

Compared with `O=C(COc1ccc([N+](=O)[O-])cc1)NCc1ccncc1`, `O=C(COc1ccc([N+](=O)[O-])cc1)NCc1cccnc1` is higher in “hERG current change (%, negative = inhibition) at 10uM” value: -67.6% for the first, -33.4% for the second.

Going from `COc1ccc(CCNC(=O)COc2ccc([N+](=O)[O-])cc2)cc1` to `COc1ccc(CNC(=O)COc2ccc([N+](=O)[O-])cc2)cc1`, the “hERG current change (%, negative = inhibition) at 10uM” value falls from -31.1% to -64.5%.

Compared with `CN(C)c1ccc(P(=O)(COc2ccc([N+](=O)[O-])cc2)c2ccc(N(C)C)cc2)cc1`, `COc1ccc(P(=O)(COc2ccc([N+](=O)[O-])cc2)c2ccc(OC)cc2)cc1` is lower in “hERG current change (%, negative = inhibition) at 10uM” value: -41.9% for the first, -71% for the second.

First: COc1ccc(OCC(=O)NNC(=S)NC(=O)c2ccc([N+](=O)[O-])cc2)cc1
Second: O=C(CSc1nnc(CNC(=O)c2ccccc2)o1)c1ccc(Cl)cc1
The “hERG current change (%, negative = inhibition) at 10uM” value of the first is higher: 15.6% for the first, -30.3% for the second.

Going from `CN(C)c1ccc(/C=N/NC(=O)c2ccc3c(c2)OCCO3)cc1` to `CS(=O)(=O)N(CC(=O)NCCSCc1cccc(Cl)c1)c1ccccc1F`, the “hERG current change (%, negative = inhibition) at 10uM” value falls from 9.93% to -20.2%.

Going from `CCC(CC)NC(=O)CCCSc1nc2ccccc2[nH]1` to `CCOC(=O)c1sc2c(c1C)c(=O)n(CCO)c(=O)n2Cc1ccccc1`, the “hERG current change (%, negative = inhibition) at 10uM” value falls from 22.3% to 4.88%.

Going from `O=C(Nc1cccnc1)c1ccc([N+](=O)[O-])s1` to `Cc1c(C(=O)O)sc2c1c(=O)n(Cc1ccccc1)c(=O)n2C`, the “hERG current change (%, negative = inhibition) at 10uM” value rises from -20.1% to 23.2%.

First: CCOC(=O)c1sc2c(c1C)c(=O)n(Cc1ccccc1)c(=O)n2CCN(C)C
Second: CN(C)CCn1c(=O)n(Cc2ccccc2)c(=O)c2c3c(sc21)CCCCC3
The “hERG current change (%, negative = inhibition) at 10uM” value of the first is lower: -58.9% for the first, -3.31% for the second.

Compared with `NC(=O)Cn1c(=O)n(C2CCCCC2)c(=O)c2c3c(sc21)CCCCC3`, `CN(C)CCn1c(=O)n(C2CCCCC2)c(=O)c2c3c(sc21)CCCCC3` is lower in “hERG current change (%, negative = inhibition) at 10uM” value: -6.3% for the first, -25.3% for the second.

Compared with `NC(=O)Cn1c(=O)n(CCc2ccccc2)c(=O)c2c3c(sc21)CCCC3`, `CN(C)CCCn1c(=O)n(CCc2ccccc2)c(=O)c2c3c(sc21)CCCCC3` is lower in “hERG current change (%, negative = inhibition) at 10uM” value: -15% for the first, -70.4% for the second.

First: CN(C)CCCn1c(=O)n(C2CCCCC2)c(=O)c2c3c(sc21)CCCCC3
Second: CN(C)CCCn1c(=O)n(Cc2ccccc2)c(=O)c2c3c(sc21)CCCCC3
The “hERG current change (%, negative = inhibition) at 10uM” value of the first is higher: -53.8% for the first, -58.9% for the second.

Compared with `CCOc1ccc(C2(C#N)CC[N+](C)(C)CC2)cc1.[Br-]`, `OCc1nnc2c3ccccc3c(-c3ccccc3)nn12` is lower in “hERG current change (%, negative = inhibition) at 10uM” value: 2.83% for the first, -4.77% for the second.

In the case of `O=C(NCc1nnc2c3ccccc3c(-c3ccccc3)nn12)c1ccc(Cl)cc1`, the “hERG current change (%, negative = inhibition) at 10uM” value was -52.4%.
